Results filed as inconclusive are left out. Activity calls are given as the source filed them. Unless noted, calls come from the whole dose curve; as a rule, active = well fitted curve in the direction sought with a large enough effect in the repeat runs; inconclusive = weak or mixed curves; inactive = no such curve, though single readings can be large; an effect the other way counts as inactive or inconclusive. Where a SMILES comes first, the peptide text is derived from it.
Tests used:
[1] = molecular target: Nuclear receptor subfamily 1 group I member 3 (Homo sapiens) (UniProt Q14994); test: qHTS assay to identify small molecule agonists of the constitutive androstane receptor (CAR) signaling pathway (AID 1224839);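 note: HepG2 cells stably carrying human CAR and a CYP2B6 luciferase reporter; series mostly up to about 92 µM; nearly all actives have a fitted effect of over 15% in size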
Sequence of Nuclear receptor subfamily 1 group I member 3 (Homo sapiens) (Q14994 whole entry, looked up): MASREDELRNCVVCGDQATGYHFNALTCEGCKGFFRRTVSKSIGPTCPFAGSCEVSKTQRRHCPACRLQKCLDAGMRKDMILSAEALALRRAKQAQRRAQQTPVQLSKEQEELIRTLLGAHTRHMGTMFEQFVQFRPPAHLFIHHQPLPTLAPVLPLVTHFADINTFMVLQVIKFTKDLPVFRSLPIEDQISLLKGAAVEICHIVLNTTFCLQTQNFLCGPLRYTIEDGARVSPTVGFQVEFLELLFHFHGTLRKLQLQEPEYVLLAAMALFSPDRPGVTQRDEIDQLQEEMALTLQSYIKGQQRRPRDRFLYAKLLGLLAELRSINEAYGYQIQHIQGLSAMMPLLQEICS
Summary of the method: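 Using human hepatoma HepG2 cells engineered with hCAR and a CYP2B6-2.2kb reporter, 15-concentration compound series were incubated 24 h alongside PK11195 at 0.75 uM final, with luminescence quantified afterwards.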

[2] = qHTS assay to identify small molecule antagonists of the estrogen related receptor signaling pathway with the pleiotropic PPARgamma coactivator (PGC) from Tox21 10K library - cell viability counter screen (AID 1224840; active = well fitted cell-killing curve with a large enough effect in the repeat runs, not every such curve was filed as active; note: nearly all actives have a fitted effect of over 40% in size)
Summary of the method: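 Fluorescence read-out of CellTiter-Fluor viability reagent, added after cells had been exposed to compound in DMSO for 17.5 h at 37 C; 30 min development at 37 C/5% CO2. Cells: PGC/ERR line, 2,000/well.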

[3] = qHTS assay to identify small molecule agonists of the hypoxia (HIF-1) signaling pathway - cell viability counter screen (AID 1224844; calls by dose curve; note: nearly all actives have a fitted effect of over 50% in size)
Summary of the method: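 CellTiter-Glo luminescence read-out, 30 min RT, taken in the same wells as the beta-lactamase HRE reporter assay; HRE-bla ME-180 cells, 0.5% dialyzed FBS, 17 hr compound treatment at 37C, 5% CO2.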

[4] = qHTS assay to identify small molecule agonists of H2AX (AID 1224845; active = well fitted activation curve with a large enough effect in the signal ratio in the repeat runs, not every such curve was filed as active; the % refers to the signal ratio)
Summary of the method: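 Wild-type CHO-K1 cells, plated overnight, exposed 3hr at 37C to 15 concentrations (0.76% DMSO final). Lysed, then HTRF anti-pH2AX (S139) cryptate and anti-H2AX-d2 antibodies, 24 hr room temperature; 665/620 nm emission read.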

[5] = qHTS assay to identify small molecule agonists of the hypoxia (HIF-1) signaling pathway (AID 1224846; active = well fitted activation curve with a large enough effect in the signal ratio in the repeat runs, not every such curve was filed as active; the % refers to the signal ratio)
Summary of the method: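 Beta-lactamase FRET read-out (CCF4-AM substrate) from ME-180 cells carrying an HRE-driven bla reporter, after 17 hrs compound exposure at 37C/5% CO2. Cells were seeded at 2,000 per well in 0.5% dialyzed FBS medium and preincubated 5 hrs.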

[6] = qHTS RealTime-Glo MT Cell Viability Assay in HepG2 cells - 24 hour (AID 1224867); note: nearly all actives have a fitted effect of over 50% in size
Summary of the method: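 Cells + NanoLuc/prosubstrate dispensed (600 cells/well) → 5 h at 37 C/5% CO2 → compounds in DMSO transferred → 40 h incubation at 37 C, luminescence read at 0, 8, 16, 24, 32, 40 h.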

[7] = qHTS RealTime-Glo MT Cell Viability Assay in HEK293 cells - 32 hour (AID 1224868); note: top concentration of the series differs between compounds; nearly all actives have a fitted effect of over 50% in size
Summary of the method: (§1)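 Tox21 10K qHTS, HEK293, 600 cells/well, RealTime-Glo reagent co-dispensed with cells; 5 h preincubation, compound by pintool, 37 C, luminescence at 0–40 h.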

[8] = A CellTox Green Cytotoxicity Assay to monitor cytotoxicity in HEK293 cells - 0 hour (AID 1224869); note: nearly all actives have a fitted effect of over 50% in size
Summary of the method: (§2)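 Read-out: fluorescence of a cell-impermeant cyanine dye staining DNA of dead cells, proportional to cytotoxicity. HEK293, 600 cells/well with reagent, compound (23 nL DMSO) added after 5 h; reads at 0, 8, 16, 24, 32, 40 h.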

[9] = qHTS RealTime-Glo MT Cell Viability Assay in HepG2 cells - 40 hour (AID 1224870); note: nearly all actives have a fitted effect of over 50% in size
Summary of the method: (§3)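 HepG2 cells (600/well) mixed with RealTime-Glo MT reagent, settled 5 h at 37 C/5% CO2 before compound addition. Nonlytic NanoLuc luminescence from viable-cell prosubstrate reduction read repeatedly during 40 h treatment at 37 C.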

[10] = A CellTox Green Cytotoxicity Assay to monitor cytotoxicity in HEK293 cells - 40 hour (AID 1224871); note: nearly all actives have a fitted effect of over 45% in size
Summary of the method: as §2

[11] = qHTS RealTime-Glo MT Cell Viability Assay in HEK293 cells - 16 hour (AID 1224872)
Summary of the method: as §1

[12] = qHTS RealTime-Glo MT Cell Viability Assay in HEK293 cells - 40 hour (AID 1224874); conditions: RealTime-Glo luminescence; max response: hits give low values; note: nearly all actives have a fitted effect of over 50% in size
Summary of the method: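 Luminescence readout at each listed time point; HEK293, 600 cells/well, RealTime-Glo MT reagent added with cells; compounds pinned (23 nL in DMSO) after 5 h at 37 C; continuous culture at 37 C.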

[13] = A CellTox Green Cytotoxicity Assay to monitor cytotoxicity in HEK293 cells - 24 hour (AID 1224875); note: series mostly up to about 77 µM; nearly all actives have a fitted effect of over 45% in size
Summary of the method: as §2

[14] = qHTS assay to identify small molecule agonists of H2AX - cell viability counter screen (AID 1224847; calls by dose curve; note: top concentration of the series differs between compounds; nearly all actives have a fitted effect of over 30% in size)
Summary of the method: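 After overnight plating of 1000 CHO-K1 cells per well, a 15-concentration compound series was applied for 3 hr at 37C. Luminescence from CellTiter-Glo, read following 30 min at room temperature, reflected cell viability.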

[15] = qHTS RealTime-Glo MT Cell Viability Assay in HepG2 cells - 8 hour (AID 1224873); note: nearly all actives have a fitted effect of over 55% in size
Summary of the method: as §3

[16] = molecular target: Thyrotropin receptor (Homo sapiens) (UniProt P16473); test: qHTS assay to identify small molecule agonists of the thyroid stimulating hormone receptor (TSHR) signaling pathway (AID 1224843; calls by dose curve; note: nearly all actives have a fitted effect of over 45% in size)
Sequence of Thyrotropin receptor (Homo sapiens) (P16473 whole entry, looked up): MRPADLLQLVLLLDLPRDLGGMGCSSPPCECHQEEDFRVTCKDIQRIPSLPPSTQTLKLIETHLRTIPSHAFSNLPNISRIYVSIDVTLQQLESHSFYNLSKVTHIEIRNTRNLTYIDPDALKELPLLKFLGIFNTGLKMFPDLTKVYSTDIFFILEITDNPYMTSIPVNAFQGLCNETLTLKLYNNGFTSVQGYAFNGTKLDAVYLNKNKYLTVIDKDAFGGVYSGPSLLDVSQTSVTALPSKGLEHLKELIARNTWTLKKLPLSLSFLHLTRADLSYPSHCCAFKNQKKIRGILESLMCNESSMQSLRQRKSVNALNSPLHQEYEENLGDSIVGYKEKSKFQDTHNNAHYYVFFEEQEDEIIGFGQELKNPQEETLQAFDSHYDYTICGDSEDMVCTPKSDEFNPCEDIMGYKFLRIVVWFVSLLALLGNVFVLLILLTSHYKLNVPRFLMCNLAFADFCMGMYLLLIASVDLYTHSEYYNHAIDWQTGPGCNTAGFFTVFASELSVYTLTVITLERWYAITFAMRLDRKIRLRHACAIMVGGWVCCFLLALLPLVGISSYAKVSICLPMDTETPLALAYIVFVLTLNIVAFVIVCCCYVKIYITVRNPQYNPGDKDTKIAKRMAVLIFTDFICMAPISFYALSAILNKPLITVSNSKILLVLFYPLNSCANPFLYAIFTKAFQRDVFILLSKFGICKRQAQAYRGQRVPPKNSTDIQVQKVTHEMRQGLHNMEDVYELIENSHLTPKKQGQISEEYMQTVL
Summary of the method: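 HEK293/TSHR, 800 cells/well; cpd 30 min RT; add cAMP-d2 + anti-cAMP-cryptate, 1 h RT; fluorescence read on plate reader. 15-pt titration, n=3.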
% is set by controls: 0 for no effect and ±100 for the full control effect.

O=C1c2ccccc2C(=O)c2cc(Cl)ccc21
inactive: activation [1] 8.38% [at 8.39 µM] | viability change, negative = cytotoxic [2] 5.77% [at 8.39 µM] | activity change, negative = cytotoxicity [3] 10.7% [at 6.97 µM] | activation (H2AX phosphorylation) [4] 2.59% [at 14 µM] | activation [5] -0.0803% [at 7.01 µM] | activity change, negative = cytotoxicity [6] -1.65% [at 6.97 µM] | activity change, negative = cytotoxic [7] -1.41% [at 6.97 µM] | cytotoxicity [8] -6.57% [at 6.97 µM] | activity change, negative = cytotoxic [9] -4.67% [at 6.97 µM] | cytotoxicity increase [10] -5.31% [at 6.97 µM] | activity change, negative = cytotoxicity [11] 4.83% [at 6.97 µM] | max response [12] 3.12% | activity change [13] -1.14% [at 6.97 µM, hits give high values]

C[Si]1(C)O[Si](C)(C)O[Si](C)(C)O[Si](C)(C)O[Si](C)(C)O1
inactive: Potency [1] | outcome [2] | outcome [3] | outcome [4] | outcome [5] | outcome [14] | outcome [6] | Potency [8] | outcome [9] | Potency [10] | Potency [11] | outcome [15] | max response [12] 5.69% | Potency [13]

CC(=O)Nc1ccc(OC(=O)c2ccccc2OC(C)=O)cc1
inactive: Potency [1] | outcome [2] | outcome [3] | outcome [4] | outcome [5] | outcome [14] | outcome [6] | Potency [7] | Potency [8] | Potency [11] | outcome [15] | max response [12] 3.46%

[O-][n+]1cccc(/C(Cl)=N/OC[C@@H](O)CN2CCCCC2)c1
inactive: Potency [1] | outcome [2] | outcome [3] | outcome [4] | outcome [5] | outcome [6] | Potency [7] | Potency [8] | outcome [9] | Potency [10] | Potency [11] | outcome [15] | max response [12] 2.14% | Potency [13]

CCOC(=O)CC1(C)OCC(C)O1 (stereo not given)
inactive: Potency [1] | outcome [2] | outcome [3] | outcome [4] | outcome [5] | outcome [6] | Potency [7] | Potency [8] | outcome [9] | Potency [10] | Potency [11] | max response [12] 1.97% | Potency [13]

Cc1ccc(N)cc1S(=O)(=O)O
inactive: Potency [1] | outcome [2] | outcome [3] | outcome [4] | outcome [5] | outcome [14] | outcome [6] | Potency [8] | Potency [10] | Potency [11] | outcome [15] | max response [12] 7.16% | Potency [13]

C=C(C)[C@@H]1CC=C(C)C(=O)C1
inactive: outcome [2] | outcome [16] | outcome [3] | outcome [4] | outcome [5] | outcome [6] | Potency [8] | Potency [10] | max response [12] -8.2% | Potency [13]

Cc1ccc(C(C)NC(=O)[C@@H](NC(=O)OC(C)C)C(C)C)cc1 (stereo not given in full)
inactive: Potency [1] | outcome [2] | outcome [3] | outcome [4] | outcome [5] | outcome [6] | Potency [7] | Potency [8] | Potency [10] | Potency [11] | outcome [15] | max response [12] -6.73% | Potency [13]

C=CC/C=C/C
inactive: outcome [2] | outcome [16] | outcome [3] | outcome [4] | outcome [5] | outcome [14] | outcome [6] | Potency [8] | Potency [10] | outcome [15] | max response [12] -0.772% | Potency [13]

CC(=O)N[C@@H](CO)C(=O)N[C@@H](CC(=O)O)C(=O)N[C@@H](CCCCN)C(=O)N1CCC[C@H]1C(=O)O (Ac-SDKP-OH)
inactive: Potency [1] | outcome [2] | outcome [3] | outcome [4] | outcome [5] | outcome [14] | outcome [6] | Potency [8] | outcome [9] | Potency [10] | Potency [11] | outcome [15] | max response [12] 3.58%

CCN1CCCC1CN (stereo not given)
inactive: Potency [1] | outcome [2] | outcome [3] | outcome [4] | outcome [5] | outcome [14] | outcome [6] | Potency [7] | Potency [8] | Potency [10] | Potency [11] | max response [12] 9.62% | Potency [13]

CC1CC(=O)CC(C)(C)C1 (stereo not given)
inactive: outcome [2] | outcome [16] | outcome [3] | outcome [4] | outcome [5] | outcome [14] | outcome [6] | Potency [7] | Potency [8] | outcome [9] | Potency [10] | Potency [11] | outcome [15] | max response [12] -1.21% | Potency [13]

CCCCCC/C=C/C(=O)OC
inactive: outcome [2] | outcome [3] | outcome [4] | outcome [5] | outcome [14] | outcome [6] | Potency [7] | Potency [8] | outcome [9] | Potency [11] | outcome [15]

C=C(C)C1CC=C(C)C(=O)C1 (stereo not given)
inactive: outcome [2] | outcome [16] | outcome [3] | outcome [4] | outcome [5] | outcome [14] | outcome [6] | Potency [7] | Potency [8] | outcome [9] | Potency [10] | Potency [11] | max response [12] 0.21% | Potency [13]

CCC/C=C(\C=O)CC
inactive: Potency [1] | outcome [2] | outcome [3] | outcome [4] | outcome [5] | outcome [14] | outcome [6] | Potency [8] | outcome [9] | Potency [10] | Potency [11] | outcome [15] | max response [12] -24.3% | Potency [13]

CC(C)COC(=O)c1ccccc1
inactive: Potency [1] | outcome [2] | outcome [3] | outcome [4] | outcome [5] | outcome [14] | outcome [6] | Potency [7] | Potency [8] | outcome [9] | Potency [10] | outcome [15] | max response [12] 2.33% | Potency [13]

CC1=NN(c2ccc(S(=O)(=O)O)cc2)C(=O)C1
inactive: Potency [1] | outcome [2] | outcome [3] | outcome [5] | outcome [14] | outcome [6] | Potency [8] | outcome [9] | Potency [10] | Potency [11] | outcome [15] | max response [12] 3.12% | Potency [13]

O=C(NCN1CCOCC1)c1cnccn1
inactive: Potency [1] | outcome [2] | outcome [3] | outcome [4] | outcome [5] | outcome [6] | Potency [7] | Potency [8] | outcome [9] | Potency [10] | Potency [11] | outcome [15] | max response [12] 2.14% | Potency [13]
